Measurements reported in PubChem BioAssay (Tox21).
Records with an inconclusive call do not appear. Calls of active or inactive are those of the source. Unless noted, calls come from the whole dose curve.

What was measured:
[1] = qHTS assay to identify small molecule antagonists of the sonic hedgehog signaling (Shh) pathway (AID 1259369); note: nearly all actives have a fitted effect of over 45% in size
Summary of the method: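 Screening used 3T3Gli1-Luc cells at 2,000 per well, compounds delivered in DMSO, and conditioned medium as agonist stimulus; plates incubated 24hr at 37 C and 5% CO2 before a 30min luciferase step.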

[2] = target: Estrogen receptor beta (Homo sapiens) (UniProt Q92731); experiment: qHTS assay to identify small molecule agonists of the estrogen receptor beta (ER-beta) signaling pathway (AID 1259377; active = well fitted activation curve with a large enough effect in the signal ratio in the repeat runs, not every such curve was filed as active; the % refers to the signal ratio)
Summary of the method: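 qHTS in ER-beta-UAS-bla HEK293T cells: 6 hr settling, then 16 hr compound at 37C, then LiveBLAzer substrate 2 h at RT before fluorescence reading.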

[3] = target: Estrogen receptor beta (Homo sapiens) (UniProt Q92731); experiment: qHTS assay to identify small molecule antagonists of the estrogen receptor beta (ER-beta) signaling pathway (AID 1259378; active = well fitted inhibition curve with a large enough effect in the signal ratio in the repeat runs, not every such curve was filed as active; the % refers to the signal ratio)
Summary of the method: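 ER-beta-UAS-bla HEK293T (GripTite) cells in 2% charcoal-stripped FBS medium were preincubated 6 hr at 37C, dosed with compound, then stimulated with 1 nM E2 (final) for 16 hr; beta-lactamase reporter read by B/G FRET fluorescence after 2 hr substrate loading.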

[4] = qHTS assay to identify small molecule agonists of the estrogen receptor beta (ER-beta) signaling pathway - cell viability counter screen (AID 1259380; active = well fitted curve in the direction sought with a large enough effect in the repeat runs; an effect the other way counts as inactive or inconclusive; note: nearly all actives have a fitted effect of over 30% in size)
Summary of the method: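 Viability of ER-beta-UAS-bla HEK293T cells was determined by CellTiter-Glo luminescence following 16 hr treatment with test compounds at 37C.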

[5] = target: Androgen receptor (Homo sapiens) (UniProt P10275); experiment: qHTS assay to identify small molecule agonists of the androgen receptor (AR) signaling pathway in the presence of an antagonist (AID 1259381); note: nearly all actives have a fitted effect of over 15% in size
Summary of the method: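 Here, 15-concentration compound series were pin-transferred onto MDA-kb2 MMTV-luciferase cells already dosed with nilutamide (3.0uM final). After 16hr at 37C, ONE-Glo was added and luminescence read 30min later at room temperature.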

[6] = qHTS assay to identify small molecule antagonists of the estrogen receptor beta (ER-beta) signaling pathway - cell viability counter screen (AID 1259382; active = well fitted curve in the direction sought with a large enough effect in the repeat runs; an effect the other way counts as inactive or inconclusive; note: series mostly up to about 92 µM; nearly all actives have a fitted effect of over 55% in size)
Summary of the method: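 Tox21 10K library tested in qHTS format on ER-beta-bla HEK293T cells stimulated with 1nM E2; 16 hr treatment at 37C. Same-well CellTiter-Glo luminescence served as the cell viability measure.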

[7] = target: Estrogen receptor (Homo sapiens) (UniProt P03372); experiment: qHTS assay to identify small molecule agonists of the estrogen receptor alpha (ER-alpha) signaling pathway in the presence of an antagonist (AID 1259383); note: top concentration of the series differs between compounds; nearly all actives have a fitted effect of over 15% in size
Summary of the method: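 In VM7Luc4E2 cells, 4,000 per well, compounds at 15 concentrations were co-incubated 22hr at 37C with 10.0nM final ICI-182,780. Luminescence from the stably transfected 4×ERE-luciferase reporter was recorded 30min after ONE-Glo addition.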

[8] = qHTS assay to identify small molecule agonists or antagonists of the thyroid stimulating hormone receptor (TSHR) signaling pathway - wild type cell line counter screen (AID 1259384)
Summary of the method: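 Wild-type HEK293 cells were plated 18 h at 37 C/5% CO2, pin-dosed with compound plus Ro20-1724 medium, held 30 min at room temperature, then given cAMP-d2 and anti-cAMP-cryptate; fluorescence was read after 1 h. Fifteen concentrations, triplicate.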

[9] = target: Thyrotropin receptor (Homo sapiens) (UniProt P16473); experiment: qHTS assay to identify small molecule antagonists of the thyroid stimulating hormone receptor (TSHR) signaling pathway (AID 1259385); note: nearly all actives have a fitted effect of over 20% in size
Summary of the method: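 TSHR-HEK293 cells were plated and held 18 h at 37C/5% CO2, then given compound plus Ro20-1724 and stimulated with TSH at 1.5 ng/mL final. After 30 min at room temperature, cAMP was detected with cAMP-d2/anti-cAMP-cryptate (1 h) by fluorescence.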

[10] = qHTS assay to identify small molecule agonists of the estrogen receptor alpha (ER-alpha) signaling pathway in the presence of an antagonist - cell viability counter screen (AID 1259386; active = well fitted curve in the direction sought with a large enough effect in the repeat runs; an effect the other way counts as inactive or inconclusive;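 note: series mostly up to about 92 µM; cells exposed to compounds for 22 h at 37 °C before the viability read; nearly all actives have a fitted effect of over 30% in size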)
Summary of the method: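 Fluorescent CellTiter-Fluor viability signal from VM7Luc4E2 cells, with the reagent added during the final hour of a 22hr compound exposure at 37C in the presence of 10.0nM ICI-182,780.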

[11] = target: Progesterone receptor (Homo sapiens) (UniProt P06401); experiment: qHTS assay to identify small molecule agonists of the progesterone receptor (PR) signaling pathway (AID 1346784); note: nearly all actives have a fitted effect of over 30% in size
Summary of the method: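 Fluorescence from LiveBLAzer B/G FRET substrate cleavage (2 hr, RT) reported PR activation in PR-UAS-bla HEK 293T cells treated 16 hr at 37C/5% CO2 with compounds; medium contained 2% charcoal-stripped FBS.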

[12] = target: Progesterone receptor (Homo sapiens) (UniProt P06401); experiment: qHTS assay to identify small molecule antagonists of the progesterone receptor (PR) signaling pathway (AID 1346795; active = well fitted inhibition curve with a large enough effect in the signal ratio in the repeat runs, not every such curve was filed as active; the % refers to the signal ratio)
Summary of the method: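 Fluorescence intensity measured 2 hr after adding beta-lactamase FRET substrate to PR-UAS-bla HEK293T cells that had been co-treated 16 hr with compound and 1 nM R5020 (final concentration) in 2% charcoal-stripped FBS.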

[13] = qHTS assay to identify small molecule antagonists of the progesterone receptor (PR) signaling pathway - cell viability counter screen (AID 1346798; active = well fitted curve in the direction sought with a large enough effect in the repeat runs; an effect the other way counts as inactive or inconclusive; note: series mostly up to about 92 µM; nearly all actives have a fitted effect of over 50% in size)
Summary of the method: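 CellTiter-Glo luminescence; PR-UAS-bla HEK293T, 3,000 cells/well; compound + R5020, 16 hr, 37C/5% CO2; 30 min RT before read.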

[14] = qHTS assay to identify small molecule antagonists of the TGF-beta/Smad signaling pathway - cell viability counter screen (AID 1346824; active = well fitted curve in the direction sought with a large enough effect in the repeat runs; an effect the other way counts as inactive or inconclusive; note: nearly all actives have a fitted effect of over 50% in size)
Summary of the method: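 SBE-bla HEK 293T cells were plated overnight at 37 C, then given compounds in DMSO plus TGF-beta1 (added as 0.25 ng/mL solution) for 5 hr. After the bla read, CellTiter-Glo was added to the same wells and luminescence read after 30 min at room temperature.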

[15] = qHTS assay to identify small molecule agonists of the TGF-beta/Smad signaling pathway - cell viability counter screen (AID 1346829; active = well fitted curve in the direction sought with a large enough effect in the repeat runs; an effect the other way counts as inactive or inconclusive; note: top concentration of the series differs between compounds; nearly all actives have a fitted effect of over 45% in size)
Summary of the method: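 SBE-bla HEK 293T cells plated overnight, compound exposure 5 hr at 37 C. Viability read in the same wells by CellTiter-Glo luminescence after 30 min at room temperature, following the beta-lactamase read.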

[16] = qHTS assay to identify small molecule agonists of the TGF-beta/Smad signaling pathway (AID 1346859; active = well fitted activation curve with a large enough effect in the signal ratio in the repeat runs, not every such curve was filed as active; the % refers to the signal ratio; note: series mostly up to about 77 µM)
Summary of the method: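 After overnight seeding, SBE-bla HEK 293T cells are dosed with compounds in DMSO and kept 5 hr at 37 C, 5% CO2. LiveBLAzer-type FRET substrate is then applied for 2 hr at room temperature.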

[17] = target: Thyrotropin-releasing hormone receptor (Homo sapiens) (UniProt P34981); experiment: qHTS assay to identify small molecule antagonists of the thyrotropin-releasing hormone receptor (TRHR) signaling pathway (AID 1346877; active = well fitted inhibition curve with a large enough effect in the repeat runs, not every such curve was filed as active; note: series mostly up to about 51 µM)
Summary of the method: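 In this cell-based calcium flux format, HEK293 cells expressing TRHR received test compound for 5 min before the agonist TRH (1 nM final). Dye loading lasted 2 h at 37 °C.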

[18] = target: Thyrotropin-releasing hormone receptor (Homo sapiens) (UniProt P34981); experiment: qHTS assay to identify small molecule agonists of the thyrotropin-releasing hormone receptor (TRHR) signaling pathway (AID 1346891); note: series mostly up to about 58 µM
Summary of the method: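 Compounds were tested as agonists at 15 concentrations, in triplicate, on TRHR-Hek293 cells; calcium-sensitive dye fluorescence was recorded for 3 min following addition.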

[19] = qHTS assay to identify small molecule agonists of the androgen receptor (AR) signaling pathway in the presence of an antagonist - cell viability counter screen (AID 1259379; active = well fitted curve in the direction sought with a large enough effect in the repeat runs; an effect the other way counts as inactive or inconclusive;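 note: MDA-kb2 human breast cancer cells carrying an MMTV luciferase reporter; series mostly up to about 92 µM; nearly all actives have a fitted effect of over 25% in size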)
Summary of the method: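 In MDA-kb2 cells (human breast carcinoma, MMTV-luciferase), compounds at 15 concentrations plus 3.0uM nilutamide; 16 hr, 37C, 0% CO2; CellTiter-Fluor fluorescence read for viability.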

[20] = qHTS assay to identify small molecule agonists of the progesterone receptor (PR) signaling pathway - cell viability counter screen (AID 1346799); note: nearly all actives have a fitted effect of over 45% in size
Summary of the method: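 In parallel with the beta-lactamase readout, cytotoxicity toward PR-UAS-bla HEK293T cells was measured by CellTiter-Glo luminescence following 16 hr compound incubation in 2% charcoal-stripped FBS medium.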

Measured: Potency

Chain of Androgen receptor (Homo sapiens) (P10275 whole entry, looked up): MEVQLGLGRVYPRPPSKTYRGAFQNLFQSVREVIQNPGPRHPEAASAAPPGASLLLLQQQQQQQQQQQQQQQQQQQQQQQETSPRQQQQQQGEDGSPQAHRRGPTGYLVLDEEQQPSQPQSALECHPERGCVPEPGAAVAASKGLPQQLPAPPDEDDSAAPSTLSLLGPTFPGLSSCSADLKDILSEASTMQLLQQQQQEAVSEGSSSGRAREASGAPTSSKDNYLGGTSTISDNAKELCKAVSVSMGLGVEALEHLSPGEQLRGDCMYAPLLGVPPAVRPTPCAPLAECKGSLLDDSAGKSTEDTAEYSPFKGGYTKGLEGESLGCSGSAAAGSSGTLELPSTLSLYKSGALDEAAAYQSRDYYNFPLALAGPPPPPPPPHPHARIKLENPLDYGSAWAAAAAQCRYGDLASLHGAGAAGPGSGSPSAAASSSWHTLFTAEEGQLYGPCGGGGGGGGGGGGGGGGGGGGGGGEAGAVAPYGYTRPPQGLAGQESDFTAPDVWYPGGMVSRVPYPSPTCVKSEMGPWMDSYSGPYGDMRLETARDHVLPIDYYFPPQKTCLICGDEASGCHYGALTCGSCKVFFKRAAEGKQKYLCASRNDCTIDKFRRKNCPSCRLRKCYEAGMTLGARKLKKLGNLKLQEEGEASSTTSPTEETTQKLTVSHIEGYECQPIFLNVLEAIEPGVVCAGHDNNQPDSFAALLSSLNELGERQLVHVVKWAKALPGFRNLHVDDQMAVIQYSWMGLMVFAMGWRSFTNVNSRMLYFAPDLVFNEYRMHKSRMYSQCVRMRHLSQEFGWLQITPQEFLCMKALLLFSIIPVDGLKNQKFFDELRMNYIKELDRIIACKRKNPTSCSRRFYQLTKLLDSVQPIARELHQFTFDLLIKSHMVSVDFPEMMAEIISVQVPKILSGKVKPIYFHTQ
Chain of Estrogen receptor beta (Homo sapiens) (Q92731 whole entry, looked up): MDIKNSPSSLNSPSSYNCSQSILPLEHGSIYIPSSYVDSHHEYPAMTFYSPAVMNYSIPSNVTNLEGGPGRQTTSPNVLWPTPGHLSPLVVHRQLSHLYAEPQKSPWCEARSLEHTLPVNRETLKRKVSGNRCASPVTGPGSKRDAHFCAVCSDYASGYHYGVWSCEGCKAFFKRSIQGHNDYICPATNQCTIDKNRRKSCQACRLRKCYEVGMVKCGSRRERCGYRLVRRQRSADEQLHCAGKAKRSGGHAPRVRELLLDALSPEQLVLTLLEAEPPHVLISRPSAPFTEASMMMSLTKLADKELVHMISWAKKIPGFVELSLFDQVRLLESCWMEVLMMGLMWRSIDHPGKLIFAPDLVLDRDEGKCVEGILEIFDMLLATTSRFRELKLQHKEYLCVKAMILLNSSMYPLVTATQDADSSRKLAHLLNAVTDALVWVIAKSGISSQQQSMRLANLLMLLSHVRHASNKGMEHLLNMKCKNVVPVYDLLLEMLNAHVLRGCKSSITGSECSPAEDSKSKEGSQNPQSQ
Chain of Thyrotropin-releasing hormone receptor (Homo sapiens) (P34981 whole entry, looked up): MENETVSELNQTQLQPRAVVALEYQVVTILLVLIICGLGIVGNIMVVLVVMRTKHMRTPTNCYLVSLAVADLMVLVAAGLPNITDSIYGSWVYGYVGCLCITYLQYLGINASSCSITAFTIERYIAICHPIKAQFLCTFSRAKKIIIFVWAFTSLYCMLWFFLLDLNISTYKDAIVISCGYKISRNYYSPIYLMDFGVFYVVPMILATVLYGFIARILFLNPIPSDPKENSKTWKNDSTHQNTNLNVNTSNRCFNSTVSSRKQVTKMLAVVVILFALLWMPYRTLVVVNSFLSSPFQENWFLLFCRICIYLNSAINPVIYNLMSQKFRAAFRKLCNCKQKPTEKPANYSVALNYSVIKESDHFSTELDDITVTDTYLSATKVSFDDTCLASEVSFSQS
Chain of Estrogen receptor (Homo sapiens) (P03372 whole entry, looked up): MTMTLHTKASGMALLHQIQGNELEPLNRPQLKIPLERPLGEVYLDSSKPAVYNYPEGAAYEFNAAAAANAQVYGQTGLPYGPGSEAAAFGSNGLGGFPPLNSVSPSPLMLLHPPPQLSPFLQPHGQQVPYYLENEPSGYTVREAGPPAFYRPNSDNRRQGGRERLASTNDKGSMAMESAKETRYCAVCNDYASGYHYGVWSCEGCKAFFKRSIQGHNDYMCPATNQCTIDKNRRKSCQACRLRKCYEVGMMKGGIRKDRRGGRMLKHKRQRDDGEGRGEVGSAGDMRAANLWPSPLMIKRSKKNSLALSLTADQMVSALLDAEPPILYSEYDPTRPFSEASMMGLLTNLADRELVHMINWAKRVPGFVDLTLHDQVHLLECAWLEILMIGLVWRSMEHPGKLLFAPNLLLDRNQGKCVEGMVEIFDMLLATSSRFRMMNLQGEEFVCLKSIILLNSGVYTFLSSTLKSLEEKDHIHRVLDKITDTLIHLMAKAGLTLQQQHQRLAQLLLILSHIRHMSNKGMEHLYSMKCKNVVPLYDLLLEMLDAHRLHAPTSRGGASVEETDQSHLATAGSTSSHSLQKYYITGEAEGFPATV
Chain of Thyrotropin receptor (Homo sapiens) (P16473 whole entry, looked up): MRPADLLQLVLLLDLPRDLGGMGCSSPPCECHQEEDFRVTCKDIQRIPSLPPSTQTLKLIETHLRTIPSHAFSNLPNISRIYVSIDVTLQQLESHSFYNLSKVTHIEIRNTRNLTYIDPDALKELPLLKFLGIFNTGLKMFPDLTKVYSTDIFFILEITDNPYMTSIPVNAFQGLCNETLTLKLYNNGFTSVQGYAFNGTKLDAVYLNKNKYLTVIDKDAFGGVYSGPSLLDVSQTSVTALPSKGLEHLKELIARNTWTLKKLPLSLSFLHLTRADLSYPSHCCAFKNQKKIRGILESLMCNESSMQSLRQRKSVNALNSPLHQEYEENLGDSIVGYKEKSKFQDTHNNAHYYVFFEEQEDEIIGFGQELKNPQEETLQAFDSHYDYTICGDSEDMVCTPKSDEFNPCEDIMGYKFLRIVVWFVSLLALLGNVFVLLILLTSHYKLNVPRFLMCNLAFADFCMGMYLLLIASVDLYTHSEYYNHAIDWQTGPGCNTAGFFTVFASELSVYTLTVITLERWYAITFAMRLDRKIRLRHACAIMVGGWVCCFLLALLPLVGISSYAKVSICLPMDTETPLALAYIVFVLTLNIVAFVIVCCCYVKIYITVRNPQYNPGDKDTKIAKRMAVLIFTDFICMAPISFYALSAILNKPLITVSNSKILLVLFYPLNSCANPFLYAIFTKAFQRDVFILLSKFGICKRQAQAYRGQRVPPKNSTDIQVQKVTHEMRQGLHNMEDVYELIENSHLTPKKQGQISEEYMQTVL
Chain of Progesterone receptor (Homo sapiens) (P06401 whole entry, looked up): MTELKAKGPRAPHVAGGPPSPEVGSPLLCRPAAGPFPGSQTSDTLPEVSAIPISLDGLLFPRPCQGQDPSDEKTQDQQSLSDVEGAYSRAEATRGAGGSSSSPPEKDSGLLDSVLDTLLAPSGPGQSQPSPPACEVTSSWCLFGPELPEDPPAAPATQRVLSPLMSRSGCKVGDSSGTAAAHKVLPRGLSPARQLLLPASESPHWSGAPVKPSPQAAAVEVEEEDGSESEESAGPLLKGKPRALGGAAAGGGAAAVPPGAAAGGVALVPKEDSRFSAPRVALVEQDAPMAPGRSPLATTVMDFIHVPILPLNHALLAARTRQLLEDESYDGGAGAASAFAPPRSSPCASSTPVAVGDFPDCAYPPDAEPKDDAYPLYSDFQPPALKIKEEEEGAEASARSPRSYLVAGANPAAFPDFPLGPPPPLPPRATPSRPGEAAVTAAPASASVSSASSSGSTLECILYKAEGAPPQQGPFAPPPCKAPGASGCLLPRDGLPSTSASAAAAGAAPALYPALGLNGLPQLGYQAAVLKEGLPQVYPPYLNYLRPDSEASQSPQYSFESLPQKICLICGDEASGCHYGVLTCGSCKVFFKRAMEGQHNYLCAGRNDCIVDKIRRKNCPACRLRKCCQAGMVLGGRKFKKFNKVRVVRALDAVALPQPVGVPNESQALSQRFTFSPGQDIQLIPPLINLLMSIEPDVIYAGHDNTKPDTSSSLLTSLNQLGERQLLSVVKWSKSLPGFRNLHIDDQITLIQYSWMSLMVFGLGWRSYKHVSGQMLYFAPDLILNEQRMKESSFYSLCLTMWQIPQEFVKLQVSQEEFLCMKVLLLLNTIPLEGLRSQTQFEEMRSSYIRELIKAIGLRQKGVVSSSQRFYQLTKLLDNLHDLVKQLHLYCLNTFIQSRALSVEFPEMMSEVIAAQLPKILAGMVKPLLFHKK

Cc1ccc(-c2ccccc2C#N)cc1
not listed: [19] | [20]
inactive: all other assays above

C=C(C)C(=O)OCCOCCOCCOCCOC(=O)C(=C)C
not listed: [5] | [7] | [12]
inactive: all other assays above

CC1(C)[C@@H]2CC[C@@]1(C)[C@H](O)C2
not listed: [5] | [7] | [11]
inactive: all other assays above

CCCCCC(C)N (stereo unspecified)
not listed: [2] | [3] | [6] | [7]
inactive: all other assays above

OCCCCCO
not listed: [5] | [6] | [13] | [19]
inactive: all other assays above

CO[Si](C)(OC)c1ccccc1
not listed: [2] | [3] | [5]
inactive: all other assays above

O=S(=O)(O)c1cccc(S(=O)(=O)O)c1
not listed: [2] | [3] | [17] | [18]
inactive: all other assays above

NC(=O)NC1N=C([O][Al])NC1=O (stereo unspecified)
not listed: [2] | [3] | [7] | [13] | [15] | [17]
inactive: all other assays above
